# Screens: PubChem BioAssay, Paczesny and Yang Labs, IUPUI and University of Michigan
# The entries come from a sample that favours hits as a whole.
# ST2 inh = inhibitors of human ST2 (IL1RL1) binding to IL-33; Q01638; AlphaLISA ST2-Fc/biotin-IL-33 interaction, 1 h; inhibition, % for hits at 17 µM; 2.3% of 78,000 active; in the data active = inhibition above about 30%
# Target sequence (Q01638 whole entry, looked up): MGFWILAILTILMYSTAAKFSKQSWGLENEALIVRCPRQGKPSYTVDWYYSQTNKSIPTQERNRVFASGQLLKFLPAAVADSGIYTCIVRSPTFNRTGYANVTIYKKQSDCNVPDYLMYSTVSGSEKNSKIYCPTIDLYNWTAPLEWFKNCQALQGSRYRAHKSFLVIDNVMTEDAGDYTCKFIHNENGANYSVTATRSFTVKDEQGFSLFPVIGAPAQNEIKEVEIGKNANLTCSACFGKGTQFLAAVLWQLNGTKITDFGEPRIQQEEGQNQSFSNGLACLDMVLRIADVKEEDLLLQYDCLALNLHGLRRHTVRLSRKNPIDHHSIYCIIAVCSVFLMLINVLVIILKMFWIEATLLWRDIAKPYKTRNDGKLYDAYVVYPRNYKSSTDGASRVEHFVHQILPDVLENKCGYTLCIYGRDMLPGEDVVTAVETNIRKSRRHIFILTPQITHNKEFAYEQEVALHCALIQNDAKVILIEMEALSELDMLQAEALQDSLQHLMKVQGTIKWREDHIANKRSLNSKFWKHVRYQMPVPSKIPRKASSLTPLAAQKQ
# * hit, by the source's call; i = inactive.
SMILES,ST2 inh
NC(=O)c1ccccc1NC(=O)c1ccc(=O)n(Cc2ccc(Cl)cc2)c1,i
Cc1[nH]nc(NN)c1Cl,55.0%*
O=C(Nc1ccc(I)cc1Cl)c1ccc(-c2ccccc2[N+](=O)[O-])o1,i
COc1cc(C(=O)Nc2nc(-c3ccc4c(c3)OCO4)cs2)cc(OC)c1OC,i
CCCCc1ncc([C@@H]2C[C@H](NC(C)=O)C[C@H](CC(C)C)O2)[nH]1,i
CCOC(=O)c1sc2nc(C)nc(N(CC)Cc3ccccc3)c2c1C,i
Cc1ccc(S(=O)(=O)Nc2ccc(OC(C)C)cc2)cc1,i
COc1cc(/C=C(\C#N)c2nc3ccc(C)cc3[nH]2)cc(OC)c1O,34.0%*
COc1ccc(N2C(=O)C3C(c4ccc(F)cc4)OC4(C(=O)c5ccccc5C4=O)C3C2=O)cc1 (configuration not stated),i
CCOC(=O)C1=C(Nc2ccccc2)CC(C)(O)C(C(=O)OCC)C1c1ccc(C)cc1 (configuration not stated),i
CN(Cc1ccco1)C(=O)CN1C(=O)/C(=C\c2ccc(C(F)(F)F)cc2)Sc2ccccc21,31.0%*
Cc1c(CCCN)c2ccccc2n1-c1ccccc1,34.0%*
CC1=CC(C)(C)N(C(=O)C(C)N2C(=O)c3ccccc3C2=O)c2cc(C)ccc21 (configuration not stated),i
O=C(c1ccc([N+](=O)[O-])cc1)N1N=C2CCCCCC2C1(O)C(F)(F)F (configuration not stated),i
Cc1ccc(C)c(CSC2=NCCN2C(=O)c2ccc(S(=O)(=O)N3CCCCC3)cc2)c1,i
CCCOc1ccc(C(=O)Nc2cc(Cl)ccc2Cl)cc1,i
Brc1ccc(CSc2nnc3c(n2)[nH]c2ccccc23)cc1,i
O[C@H]1[C@H](NCc2ccc(OC(F)(F)F)cc2)[C@H]2CO[C@H](O2)[C@@H]1N1CCOCC1,64.0%*
COc1cccc(-n2cc(CN(C)Cc3ccc(O)c(Cl)c3)cn2)c1,i
Cc1ccc(NC(=O)c2ccc(C)c(S(=O)(=O)Nc3ccccn3)c2)cc1,i
CCOc1cc(/C=C2/C=C(c3ccc(C)cc3)OC2=O)ccc1O,31.0%*
COc1cc([N+](=O)[O-])ccc1N1CCCC1,38.0%*
O=C(CN1C(=O)CNC1=O)N1CCC2(CC1)C(=O)Nc1ccccc12,i
O=C(Nc1ccncc1[N+](=O)[O-])c1ccccc1F,i
CCN1C(=O)N(CCCc2cccnc2)C(=O)C12CCN(Cc1cnc(-c3ccccc3)s1)CC2,i
SMILES,ST2 inh
CCn1c2ccccc2c2cc(/C=C/[N+](=O)[O-])ccc21,38.0%*
CN1C[C@@H](NC(=O)CC(C)(C)CC(=O)O)C[C@H]1c1nc(-c2ccc(F)cc2)no1,30.0%*
C/C(=C\c1ccc(-c2ccc(Cl)c(C(=O)O)c2)o1)[N+](=O)[O-],32.0%*
CCC1(C)Cc2c(sc3nc(SC)n(-c4ccc(OC)cc4)c(=O)c23)CO1 (configuration not stated),i
COc1cccc(CC2CN(C(=O)CCCc3cccs3)CCO2)c1 (configuration not stated),i
COc1ccc(N2C(=O)NC(=O)/C(=C/c3cc(Br)c(O)c([N+](=O)[O-])c3)C2=O)cc1,i
COc1ccccc1CNC(=O)CN(C)C(C)c1ccon1 (configuration not stated),i
COc1ccc(N2CCN(C(=O)c3cc4cc5ccc(OC)cc5nc4s3)CC2)cc1,i
Cc1[nH]nc(SCC(=O)Nc2cc(Cl)ccc2O)c1[N+](=O)[O-],i
O=C(CC1COCCN1)NCC1(c2cccc(F)c2)CCOCC1 (configuration not stated),i
Cc1c(C(=O)N2CCC(C)CC2)sc2ncnc(N3CCN(c4ccccn4)CC3)c12,i
O=S1(=O)CC2N=C(Nc3cc(F)ccc3F)SC2C1 (configuration not stated),i
N#Cc1ccc(-c2ccncc2)nc1SCc1ccc(F)cc1,34.0%*
CCOC(=O)c1ccc2[nH]cc(C(=O)c3ccccc3)c(=O)c2c1,i
COc1ccc(Cl)cc1-n1c(CCC(=O)O)ccc1-c1cccs1,i
Cc1nn(CCCC(=O)Nc2ccc([N+](=O)[O-])cc2Cl)c(C)c1[N+](=O)[O-],i
Cc1ccccc1C1=N/C(=C\c2cccc(F)c2)C(=O)O1,i
CC(NC(=O)c1cc2ccccc2o1)c1ccccc1 (configuration not stated),i
Cc1cc(Nc2ccc(O)cc2)n2c(nc3ccccc32)c1C#N,33.0%*
O=C(Nc1ccccc1F)c1ccccc1,i
COc1ccc(C2=Nc3ccccc3N=C(c3cc(OC)ccc3O)C2)cc1,i
O=C(Nc1ccc(Oc2ccccc2)cc1)C1CC1,i
O=C(Nc1ncc(S(=O)(=O)c2ccc([N+](=O)[O-])cc2)s1)c1cccc(Cl)c1,i
O=C1c2ccccc2NC(/C=C/c2ccccc2)N1c1ccccc1 (configuration not stated),i
Cn1c2c(c(=O)n(C)c1=O)C(c1ccc([N+](=O)[O-])o1)C1=C(N2)c2ccccc2C1=O (configuration not stated),i
SMILES,ST2 inh
CCOc1ccccc1NS(=O)(=O)c1cc(C)ccc1OC,i
CN1CC2(CCCN(C(=O)c3csc4c3CCCC4)CC2)OC1=O (configuration not stated),i
COc1cc2c(cc1OC)C(C(=O)NCC1CCCO1)C1c3ccccc3CCN1C2=O (configuration not stated),i
COc1ccc(N=C2SCC(=O)N2c2ccc(OC)cc2)cc1,i
Cc1ccc(/C=C2/SC(=Nc3ccccc3)NC2=O)c(C)c1,35.0%*
C#CCOc1c(Cl)cc(/C=C2/NC(=O)NC2=O)cc1Cl,i
Cn1c(/C=C/c2ccc([N+](=O)[O-])o2)nc2ccc(I)cc2c1=O,i
O=S(=O)(Nc1ccccn1)c1ccc(Br)cc1,i
Cn1c(=O)c2c(ncn2CC(=O)Nc2ccccn2)n(C)c1=O,i
O=C(Nc1ccc(F)c(Cl)c1)c1cc(C2CC2)on1,i
CCOC(=O)C(CC)Sc1nc(C)nc2c1c(=O)n(C)c(=O)n2C (configuration not stated),i
O=C1c2ccccc2C(=O)c2c1cccc2S(=O)(=O)Nc1ccc(Cl)cc1,52.0%*
CCn1ccnc1Cn1cnc(-c2ccccc2)c1-c1c(OC)cccc1OC,i
O=c1c(Oc2ccc(F)cc2)coc2c(O)c(O)ccc12,41.0%*
CN1CCCN(Cc2cccc(Cl)c2)CC1,i
Cc1ccc(N=C2NC(=O)C(Cc3ccccc3)S2)cc1 (configuration not stated),i
Cc1c(C(=O)NCCC(C)C)oc2ccc(S(=O)(=O)N3CC(C)CC(C)C3)cc12 (configuration not stated),i
O=C(Nc1cc(-c2nc3ccccc3s2)ccc1Cl)c1ccco1,39.0%*
CNc1ccccc1[N+](=O)[O-],i
N#Cc1c(-c2ccccc2)cc(-c2cccs2)nc1Br,i
Cn1c(=O)[nH]c(=O)c2[nH]c(N3CCCCCC3)nc21,i
Cc1oc(-c2ccccc2Cl)nc1CSCC(=O)NCc1ccc2c(c1)OCO2,i
